# High-throughput results deposited in PubChem by National Center for Advancing Translational Sciences (NCATS).
# HPGD inh – blocks human HPGD enzyme activity | P15428 | actives 4.3% (n = 150,000) | purified HPGD, NADH fluorescence kinetic, PGE2 substrate | Potency, µM, for the others: at the highest dose activity change, negative = inhibition, usual class: inhibitors | AID 894; further: on the % scale 0 is the no-effect control and ±100 the full control effect
# Target sequence (P15428 whole entry, looked up): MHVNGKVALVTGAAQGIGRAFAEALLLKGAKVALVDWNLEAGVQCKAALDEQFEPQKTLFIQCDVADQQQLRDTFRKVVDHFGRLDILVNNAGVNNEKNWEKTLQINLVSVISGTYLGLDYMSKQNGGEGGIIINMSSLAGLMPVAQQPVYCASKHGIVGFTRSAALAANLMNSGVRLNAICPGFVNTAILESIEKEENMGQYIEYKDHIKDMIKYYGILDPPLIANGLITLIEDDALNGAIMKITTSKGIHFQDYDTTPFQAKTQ
#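 20 nM HPGD preincubated 15 min at room temperature with compound in 50 mM Tris-HCl pH 8, 0.01% Tween 20. Started with 1 mM NAD+ and 30 uM prostaglandin E2; NADH fluorescence (360/450 nm) read 5 times over 30-s intervals, last minus first.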
# ALDH1A1 block – blocks purified human ALDH1A1 activity; P00352; Purified ALDH1A1, NADH fluorescence, propionaldehyde substrate; Potency, µM (titrated, usually from 75.3 µM), without a hit: at the highest dose activity, negative = inhibition, usual class: inhibitors; actives 7.3% (n = 220,000); AID 1030;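 further: plate controls were no enzyme wells and a reference inhibitor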
# JMJD2E inh – JMJD2E (human) inhibition; B2RXH2; AID 2147; Potency, µM (doses to about 57.1 µM), for the others: at the highest dose activity change, negative = inhibition, actives largely listed as inhibitors; actives 1.6% (n = 230,000); JMJD2E catalytic domain, FDH-coupled NADH fluorescence (FDH is formaldehyde dehydrogenase);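 further: 0% = wells with enzyme and -100% = buffer wells without enzyme; nearly all actives have a fitted effect of over 50% in size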
# Target sequence (B2RXH2 1-337 limits assumed): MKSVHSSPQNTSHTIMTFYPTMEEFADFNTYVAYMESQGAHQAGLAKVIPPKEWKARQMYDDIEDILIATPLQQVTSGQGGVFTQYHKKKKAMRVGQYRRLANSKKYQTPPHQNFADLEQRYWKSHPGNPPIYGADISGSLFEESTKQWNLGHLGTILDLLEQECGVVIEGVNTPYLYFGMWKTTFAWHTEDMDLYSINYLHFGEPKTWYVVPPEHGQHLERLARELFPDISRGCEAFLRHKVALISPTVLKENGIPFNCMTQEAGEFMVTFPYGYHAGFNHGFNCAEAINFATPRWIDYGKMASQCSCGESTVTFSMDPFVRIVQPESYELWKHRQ
# LMNA splice mod – changes lamin A minigene splicing in HeLa cells. HeLa LMNA splicing GFP/RFP minigene ratio, 48 h. AID 1487. Potency, µM (top dose mostly 46.1 µM), without a hit: at the highest dose ratio change, negative = inhibition, actives largely listed as inhibitors. actives 0.01% (n = 200,000); active means well fitted inhibition curve with a large enough effect in the signal ratio, with a control signal flat, not every such curve was filed as active; inconclusive means small, poorly fitted or top-dose-only effect, or effect the other way, or a change in a side signal; the % refers to the signal ratio; further: on the % scale 0 is the no-effect control and ±100 the full control effect
#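 Read-out is the ratio of GFP to DsRed2 object intensity, acquired by 488 nm laser-scanning cytometry on HeLa lamin A-EGFP minigene reporter cells. Compound incubation 48 hrs at 37 °C in Opti-MEM with 2% FBS; DMSO 0.5% final.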
# HttQ103 aggreg – inhibitors of mutant huntingtin aggregate formation in PC12 cells; PC12 HttQ103-GFP aggregates, Acumen cytometry, 40 h; Potency, µM (series often up to 46.1 µM), for the others: top-dose activity change, negative = inhibition, usual class: inhibitors; actives 1.1% (n = 220,000); active means well fitted curve in the direction sought with a large enough effect; inconclusive means small, poorly fitted or top-dose-only effect, or another doubt; inactive means no such curve, though single readings can be large; an effect the other way counts as inactive or inconclusive; further: on the % scale 0 is the no-effect control and ±100 the full control effect; nearly all actives have a fitted effect of over 60% in size
#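 Aggregate formation scored by laser-scanning cytometer (488 excitation, 500–530 emission) in lysed PC12 cells expressing Q103-GFP after 100 nM tebufenozide induction; library tested in dose series, with ATPLite reagent added in the multiplex.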
# HTT cytoprotect – Huntington cell model cytoprotection by ATP luminescence. PC12 HTT-Q103 induced, cytoprotection, ATP luminescence, 40 h. Potency, µM (top dose mostly 56.4 µM), inactives show cytoprotection (ATP increase), most hits filed as activators. actives 0.14% (n = 230,000). AID 1471; active means well fitted curve in the direction sought with a large enough effect; inconclusive means small, poorly fitted or top-dose-only effect, or another doubt; inactive means no such curve, though single readings can be large; an effect the other way counts as inactive or inconclusive; further: % of control where 0% means no effect; nearly all actives have a fitted effect of over 45% in size
#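 Rat PC12, Q103 Htt exon1-GFP fusion, ecdysone promoter; tebufenozide inducer 100 nM final; compound titration; qHTS, 1500 cells/well; ATPlite luminescent read.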
# * hit, by the source's call; ? = inconclusive; / = not tested or not shown; [ ] = remark or other dose. Compounds with a hit are over-represented: about 9.2% of the library has one in this group of screens. Unless noted, the call rests on the fitted dose curve; in most records, active means well fitted inhibition curve with a large enough effect (not every such curve was filed as active); inconclusive means small, poorly fitted or top-dose-only effect, or another doubt; inactive means no such curve, though single readings can be large or run the other way. Potency means the concentration at half of the fitted maximal effect.
SMILES,HPGD inh,ALDH1A1 block,JMJD2E inh,LMNA splice mod,HttQ103 aggreg,HTT cytoprotect
C=CCNC(=O)CSc1cc([N+](=O)[O-])cc(S(=O)(=O)Cc2ccccc2)c1,?,4.47µM*,4.0%,9.5%,6.5%,9.4%[10 µM]
Cc1noc(C)c1S(=O)(=O)Nc1ccc(C(=O)N2CCCCC2)cc1,31.6µM*,-7.5%,4.0%,8.6%,?,4.9%
CC(C)CO/N=C1/C[C@@H](O)[C@@H](O)[C@@H]2[C@@H]3C(=O)N(C[C@@H]4CCCO4)C(=O)[C@H]3CC[C@H]12,/,2.0%[13.5 µM],/,/,/,?
ICCc1ccccc1,10µM*,3.55µM*,/,/,/,-33.3%
COC(=O)N1CCC2(CCN(C(=O)Nc3cccc(F)c3)CC2)CC1,1.8%,12.4%,/,/,/,3.4%
O=C1c2ccc3c4c(ccc(c24)C(=O)N1CCCCO)C(=O)N(CCCCO)C3=O,/,?,?,?,5.01µM*,-233.0%
Clc1cccc(Cl)c1C(Nc1nncs1)Nc1nncs1,-3.8%,?,/,/,/,5.9%[10 µM]
COc1cccc([C@@H]2Oc3ccc(Br)cc3C[C@H]2OC(=O)Nc2ccc(OC(F)F)cc2)c1,-7.9%,-10.4%,1.9%,/,/,-73.9%
Cc1ccc(-n2c(C)cc(C3=NNC(=NC4CC4)SC3)c2C)cc1C,?,18.9µM*,-10.8%,?,?,14.0%[10 µM]
O=S(=O)(c1ccccc1)N1CCN(c2cc(-c3ccccc3)nc3ncnn23)CC1,-11.1%,?,?,7.1%,11.2µM*,-18.6%[10 µM]
Cc1cc(C)c2c(CC(=O)NC(C)C)coc2c1,/,0.9%,6.2%,/,-6.5%,-3.7%
c1ccc2c(c1)OCC(c1nnc3sc(-c4cnccn4)nn13)O2 (centres undefined),25.1µM*,8.91µM*,-3.9%,13.3%,7.2%,-10.3%
CCn1c(SCC(=O)Nc2cc3oc4ccccc4c3cc2OC)nnc1-c1cccs1,-4.2%,12.6µM*,-14.2%,-0.2%,0.7%,-10.4%
CC/C(=N/Nc1ccccc1C)c1cnnc(SC)n1,-21.5%,7.94µM*,-26.8%,?,-20.1%,/
CC1(C)c2ccccc2N2CCC(=O)NC21/C=C/c1ccco1 (centres undefined),-7.6%,1.4%,?,10.1%,-18.6%,-6.1%[0.074 µM]
Cc1ccc(S(=O)(=O)N(C)c2ccc(OCC(=O)Nc3cccc(-n4cnnn4)c3C)cc2)cc1,/,/,-1.2%,/,-18.1%[9.22 µM],9.5%[10 µM]
O=C(c1cc(Br)ccc1O)c1cc(Br)ccc1O,2.82µM*,-2.0%[13.5 µM],/,/,/,2.9%[10 µM]
CC(C)(C)CNCCO,-1.5%,10.6%[13.5 µM],/,/,/,-11.5%[10 µM]
Cc1cc(C)n(CCOc2ccc(Cl)cc2Cl)n1,31.6µM*,-2.1%,0.3%,5.2%,-13.1%,0.7%
Cc1ccc(Nc2nnc(SCc3cc(=O)n4ccsc4n3)s2)c(C)c1,-16.2%,?,-20.2%,3.3%,2.7%,17.8%[10 µM]
O=C(OC1CCOC1=O)c1ccc(S(=O)(=O)N2CCCCCC2)cc1 (centres undefined),15.8µM*,?,11.0%,-1.8%,0.6%,-8.8%[10 µM]
Cc1oc(CC(C)C)cc1C(=O)NCCCC(=O)O,/,-3.8%,-11.2%,-0.5%[46 µM],?,5.62µM*
CC1CN(S(=O)(=O)c2ccc(NC(=O)c3cc(-c4ccccc4O)n[nH]3)cc2)CC(C)O1 (centres undefined),14.1µM*,5.0%,3.4%,?,17.0%[9.22 µM],-21.9%
Cc1ccc(C(=O)CC2(O)C(=O)N(Cc3ccccc3)c3ccccc32)o1 (centres undefined),-12.2%,0.708µM*,0.3%,-1.3%,-14.6%,-17.0%[0.074 µM]
N#C/C(=C\c1ccc(OCC(N)=O)cc1)c1ccccc1,?,?,?,17.3%,-23.5%,/
SMILES,HPGD inh,ALDH1A1 block,JMJD2E inh,LMNA splice mod,HttQ103 aggreg,HTT cytoprotect
O=C1O/C(=C\Br)CC[C@@H]1c1cccc2ccccc12,/,/,/,/,/,27.7%[1.9 µM]
COc1ccc(C2=C(Nc3ccc(F)cc3)c3ccccc3C2=O)cc1,25.1µM*,?,-1.9%,?,?,-58.0%
COCCn1c(SCc2nc3sc(C(=O)OC)c(C)c3c(=O)[nH]2)nc2ccccc21,-11.5%,-12.0%,-6.5%,17.0%,1.2%,-15.4%
CCOC(=O)C1CCCN(S(=O)(=O)c2ccc(S(N)(=O)=O)cc2)C1 (centres undefined),/,?,8.9%,9.4%[46 µM],7.0%,-11.9%
Cn1cccc1/C=N/N1CCN(c2ccccc2)CC1,/,14.1µM*,?,3.5%[46 µM],-3.3%,4.0%[10 µM]
Cc1cc(=O)[nH]c(SCC(=O)Nc2nnc(CC(C)C)s2)n1,31.6µM*,-3.9%,-6.8%,-12.3%,-25.2%,?
COC(=O)c1ccc(C(NC(=O)OCc2ccccc2)/C(=C/[C@@H](C)C(=O)NCc2cc(C)n(C)n2)c2cccnc2)cc1 (some centres undefined),-2.4%,10.3%,14.2%,/,/,2.9%
O=C(O)C[C@H](NC(=O)CP(=O)(O)O)C(=O)O.[NH-][C@@H]1CCCC[C@@H]1[NH-].[Pt],2.0%,7.8%[13.5 µM],/,/,/,2.2%[10 µM]
CN(Cc1cc(Br)cc(Br)c1O)Cc1c(O)ccc2ccccc12,-10.2%,-3.2%[13.5 µM],/,/,/,16.0%[10 µM]
Cc1ccc(/C=N/NC(=O)Cc2c[nH]c3ccccc23)c(C)c1,-8.8%,-2.5%,0.5%,-3.8%,-0.5%,2.6%
CS(=O)(=O)N(CC(=O)NCc1ccccc1)C1CCCCC1,-7.2%,4.5%,-4.0%,-5.1%,-2.9%,0.8%[1.9 µM]
CC(C)N(Cc1ccccc1)C(=O)c1nc(-c2ccc(Cl)cc2)n2c1CCCCC2,/,/,/,-15.3%[46 µM],/,/
O=C(NC1=C(NC2CCS(=O)(=O)C2)C(=O)c2ccccc2C1=O)c1ccccc1 (centres undefined),/,20µM*,6.4%,/,-8.6%,10.8%
CCOC(=O)C1=C(O)/C(=C\c2ccc(OC)c(OC)c2)N=C1C,-12.0%,-8.4%,-6.3%,-0.8%,-2.6%,-14.5%
COc1cc2c(cc1OC)CN(c1nc(CN3CCCCC3)nc3sc4c(c13)CCCC4)CC2,-7.7%,?,-8.5%,?,28.2µM*,/
CCOC(=O)c1cnc(-n2nc(C)cc2C)nc1NC1CCCCC1,/,25.1µM*,-2.4%,?,-4.0%,3.6%
CC(C)C1CC(CCNCc2ccc(N(C)C)cc2)(c2ccccc2)CCO1 (centres undefined),/,20µM*,4.1%,-16.2%,6.5%,5.5%[10 µM]
COc1cc(Nc2ncnc(N)n2)cc(OC)c1,/,/,-3.4%,/,-13.1%[9.22 µM],8.0%[10 µM]
O=C(Nc1ccc(Cl)cc1)[C@@H]1[C@@H]2C(=O)N(c3ccc(Cl)cc3Cl)C(=O)[C@@H]2[C@H]2C=CC=NN21,28.2µM*,22.4µM*,-29.6%,-9.7%,21.4%,-1.6%
Cc1c(NC(=S)NC(=O)c2sc3ccccc3c2Cl)cccc1C(=O)O,/,25.1µM*,?,-17.0%[46 µM],?,-88.8%
BrC/C=C/CBr,-2.3%,25.1µM*,/,/,/,-9.5%
CCOC(=O)CNC(=S)N(Cc1ccccc1F)C1CCCCC1,/,?,6.9%,/,-0.4%,-3.5%
